Laboratory results as given in PubChem BioAssay (NCI).
Compounds without any hit were thinned out: in the full panel of roughly 79,000, 15% have a hit. Cut-off read from the data, not from the text of the source: active = growth inhibition above about 70%; inactive = the rest.

Experiments:
[1] = NCI Yeast Anticancer Drug Screen. Data for the rad50 strain (AID 155);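 note: 0% = growth of vehicle-only cultures of the same strain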; conditions: S. cerevisiae rad50 strain growth inhibition; at 50.0 µM; hits give high values
In short: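 Inhibition values express reduced yeast growth in compound-treated cultures relative to vehicle-treated controls.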

[2] = NCI Yeast Anticancer Drug Screen. Data for the mec2-1 strain (AID 157); conditions: S. cerevisiae mec2-1 strain, at 50.0 µM, hits give high values
In short: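 Strain: mec2-1 (DNA repair/cell cycle alteration). Compound exposure, then growth measured; inhibition expressed relative to vehicle.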

[3] = NCI Yeast Anticancer Drug Screen. Data for the sgs1 mgt1 strain (AID 161);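 note: 0% = growth of cultures given vehicle only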; conditions: S. cerevisiae sgs1 mgt1 strain, at 50.0 µM, hits give high values
In short: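 Read-out: growth inhibition vs vehicle controls. Cells: mutant yeast strain deficient in DNA damage repair.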

[4] = NCI Yeast Anticancer Drug Screen. Data for the cln2 rad14 strain (AID 165);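 note: 0% = growth equal to vehicle treated cultures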; conditions: S. cerevisiae cln2 rad14 strain, at 50.0 µM, hits give high values
In short: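 Compounds are applied to the cln2 rad14 yeast strain, and growth is then compared with that of vehicle-treated cultures to give inhibition.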

[5] = NCI Yeast Anticancer Drug Screen. Data for the bub3 strain (AID 167); conditions: S. cerevisiae bub3 mutant strain, at 50.0 µM, hits give high values
In short: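 Steps: expose the mutant yeast strain to compound; grow alongside vehicle-treated cultures; measure growth; express inhibition against the vehicle cultures.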

[6] = NCI Yeast Anticancer Drug Screen. Data for the mlh1 rad18 strain (AID 175); conditions: S. cerevisiae mlh1 rad18 strain growth inhibition; at 50.0 µM; hits give high values
In short: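 Read-out is yeast growth inhibition, calculated against vehicle-only controls. The compound was applied to a strain engineered with DNA damage repair alterations.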

Measured: growth inhibition

NC(=O)C(=CN1C(=O)/C(=C/c2ccccc2O)SC1=S)C(N)=O
inactive: [1] -21.6% | [2] 2.9% | [3] 10.9% | [4] 28.4% | [5] -4.85% | [6] -24.1%

CNC(=O)Nc1ccc(Cl)cc1C(=O)O
inactive: [1] -26.2% | [2] 2.45% | [3] -15.7% | [4] -72.2% | [5] -13.7% | [6] -7.45%

CCC(=O)C(CC)c1ccc(OC)cc1OC (stereo not given)
inactive: [1] -1.75% | [2] -31.4% | [3] -6.15% | [4] 3.85% | [5] 7.3% | [6] 15.6%

C=CCOC(=O)Cc1ccccc1C(=O)OCC=C
inactive: [1] -7.55% | [2] -1.2% | [3] -6.6% | [4] -42.2% | [5] 21.4% | [6] -6.25%

CC(C)CCCC(C)C1CCC2C3CC=C4CC(OC(=O)c5ccncc5)CCC4(C)C3CCC12C (stereo not given)
inactive: [1] 3.2% | [2] -12.1% | [3] -10.2% | [4] -28.4% | [5] -0.4% | [6] -23.6%

COC(=O)[C@]1(C)CCC[C@@]2(C)C1CC[C@@]13C=C(C(C)C)[C@@H](CC1=O)CC23 (stereo not given in full)
inactive: [1] 10.7% | [2] 4.7% | [3] -1.7% | [4] 32.7% | [5] 26.4% | [6] 19.1%

Cc1n[n+](CC(=O)c2ccccc2)c2sc(N)nn12
inactive: [1] -55.8% | [2] -31.4% | [3] -58.6% | [4] -50% | [5] -16.1% | [6] -70.5%

CC(=O)OCC(=O)O[C@@H]1[C@H]2[C@@H](OC(=O)c3ccccc3)[C@@H](C)C[C@]2(O)[C@H](OC(C)=O)[C@@]2(C)C[C@]1(OC(C)=O)C[C@H]1C(=O)C(C)(C)[C@@H](OC(C)=O)[C@@H]12
inactive: [1] -7.35% | [2] 8.2% | [3] -0.3% | [4] -15.3% | [5] 0.3% | [6] -17.8%

Cc1cc(N(CCC#N)CCC#N)ccc1/C=C1N=C(/C=C/c2ccccc2)N(c2ccc(S(N)(=O)=O)cc2)C\1=O
inactive: [1] 0.75% | [2] -0.2% | [3] -18.8% | [4] 0.6% | [5] -21.1% | [6] -3.9%

COCC(=O)Oc1ccc[nH]c1=O
inactive: [1] 1.55% | [2] 2.6% | [3] 7.85% | [4] -17.1% | [5] -7.25% | [6] 22.2%

Oc1ccc2ccc(O)cc2c1
inactive: [1] 21.4% | [2] 21.6% | [3] 10.4% | [4] 12.2% | [5] 11.8% | [6] 5.4%

O=C(O)CCc1nc2ccccc2c(=O)n1Cc1ccccc1
inactive: [1] 11.1% | [2] 10.1% | [3] -7.3% | [4] -6.1% | [5] 2.8% | [6] 10.4%

CSc1cc(C)n2nnnc2n1
inactive: [1] 1.25% | [2] -11.9% | [3] -3.2% | [4] -27.2% | [5] -3.75% | [6] -0.3%

O=C1OCc2c1cc1cc3c(cc1c2-c1ccc2c(c1)OCO2)OCO3
inactive: [1] 2.1% | [2] -36.1% | [3] 3.4% | [4] 4.8% | [5] -19.2% | [6] 3.85%

Oc1ccccc1C=Nc1ccc2c(ccc3c4ccccc4ccc23)c1
inactive: [1] 51.8% | [2] 39.8% | [3] 28% | [4] -6.65% | [5] 48.1% | [6] 39.8%

CCC(C)OC(=S)S.[Ag] (stereo not given)
inactive: [1] 5.25% | [2] -7.2% | [3] 0.7% | [4] -9.4% | [5] -1.85% | [6] 10.7%

OC(C(c1ccccc1)N1CCCCC1)C(O)(c1ccccc1)c1ccccc1 (stereo not given)
inactive: [1] 12.2% | [2] -3.15% | [3] 22.6% | [4] 24.9% | [5] 6.2% | [6] -0.5%

Cc1c(Br)[n+](=O)c2ccccc2n1[O-]
inactive: [1] 1.6% | [2] 6.45% | [3] 17.4% | [4] 14.2% | [5] 11.9% | [6] 21.9%

Cc1cn(CC(O)c2cc3ccccc3[nH]2)c(=O)[nH]c1=O (stereo not given)
inactive: [1] 9.7% | [2] 13.6% | [3] -0.1% | [4] 12.1% | [5] 9.65% | [6] 7.15%

CN(C)C(=O)CCOc1cccc2ccccc12
inactive: [1] 16.6% | [2] -3.1% | [3] -16% | [4] -69.5% | [5] -20.8% | [6] 1%
